Records with an inconclusive call do not appear. Where a call stands in place of a potency, no number is given. Activity calls are given as the source filed them. The call rests on the fitted dose curve.
Target: Muscarinic acetylcholine receptor M1 (Homo sapiens) (UniProt P11229)
Assay: Cholinergic receptor muscarinic 1 (CHRM1) small molecule antagonists, cell-based qHTS assay (AID 1963588); further: nearly all actives have a fitted effect of over 40% in size
Conditions: CHRM1-CHO antagonist mode, calcium flux fluorescence; series mostly up to 61.5 µM
From the text: National Center for Advancing Translational Sciences [NCATS]
Division of Preclinical Innovation [DPI]
U.S. Environmental Protection Agency [EPA]
National Institutes of Environmental Health Sciences [NIEHS]
National Toxicology Program [NTP]
U.S. Food and Drug Administration [FDA]
The CHRM1 is a muscarinic receptor. This receptor plays a crucial role in learning and memory processes and has long been identified as a promising therapeutic target for the improvement of cognitive decline in Alzheimer's disease (AD). The CHRM1-CHO cell line stably expressing human muscarinic acetylcholine receptor M1 (CHRM1) can be used for screening agonists and antagonists of interactions between CHRM1 and its ligands. The CHRM1-CHO Calcium Flux Assay is a homogeneous fluorescence-based assay for detecting the intracellular calcium level using FDSS kinetic plate reader system.
Tox21 Assay Protocol Summary:
CHRM1-CHO cells were dispensed at 1000 cells/3uL/well in 1536-well black-clear bottom plates using a Multidrop Dispenser. After the assay plates were incubated at a 37 C/5% CO2 incubator for 18 h, 3 uL of Dye Loading Buffer was transferred to the assay plate by a Flying Reagent Dispenser. The assay plates were incubated at 37 C for 1h. For antagonist mode, 23 nL of compounds dissolved in DMSO, positive controls or DMSO only was transferred to the assay plate by a pin tool. After 5 min incubation at room temperature, 1.5 uL of acetylcholine at 50nM was added to each well. The fluorescence intensity in the plates was measured using FDSS 7000EX kinetic plate reader for 3 min at 1 sec intervals. Each test compound was measured at 15 concentrations in three independent runs.

Sequence of Muscarinic acetylcholine receptor M1 (Homo sapiens) (P11229 whole entry, looked up): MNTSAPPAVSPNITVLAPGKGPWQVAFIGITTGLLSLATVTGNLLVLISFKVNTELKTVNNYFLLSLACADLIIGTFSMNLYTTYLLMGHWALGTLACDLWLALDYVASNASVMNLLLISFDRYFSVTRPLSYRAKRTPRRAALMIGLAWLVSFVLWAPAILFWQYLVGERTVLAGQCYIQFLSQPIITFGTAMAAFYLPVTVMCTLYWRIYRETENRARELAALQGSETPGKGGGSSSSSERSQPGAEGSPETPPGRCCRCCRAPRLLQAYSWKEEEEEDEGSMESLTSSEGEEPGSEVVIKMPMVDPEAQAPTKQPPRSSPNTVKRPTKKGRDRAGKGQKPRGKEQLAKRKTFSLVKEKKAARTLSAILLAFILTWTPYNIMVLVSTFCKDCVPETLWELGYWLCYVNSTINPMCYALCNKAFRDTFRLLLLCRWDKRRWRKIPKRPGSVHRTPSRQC

| Compound | Potency |
| --- | --- |
| CCCCC(CC)COCCO (stereo not given) | inactive |
| CO/N=C(/C(=O)N[C@@H]1C(=O)N2C(C(=O)O)=C(COC(N)=O)CS[C@H]12)c1ccco1 | inactive |
| CCOC(=O)c1ccc(OCCN2C[C@H](O)[C@@H](O)[C@H](O)[C@H]2CO)cc1 | inactive |
| Cc1sccc1Br | inactive |
| CC(C)(CO)[C@@H](O)C(=O)NCCC(=O)O | inactive |
| COc1ccc(Cl)cc1C | inactive |
| CC(=O)O[C@@H]1CC2C3CCc4cc(OC(=O)c5ccccc5)ccc4C3CCC2(C)[C@H]1OC(C)=O (stereo not given in full) | inactive |
| C(=C\c1ccccc1)/c1ccccc1 | inactive |
| CC(=O)Nc1ncc([N+](=O)[O-])s1 | inactive |
| COC(=O)c1ccc([N+](=O)[O-])cc1 | inactive |
| CC(C)CCOC(=O)c1ccccc1 | inactive |
| CCC1COC(=O)O1 (stereo not given) | inactive |
| CC(O)CCCCn1c(=O)c2c(ncn2C)n(C)c1=O (stereo not given) | inactive |
| O=C1Nc2ccccc2C1=O | inactive |
| COc1ccc(Br)c(C)c1 | inactive |
| O=C[O][Al]([O]C=O)[O]C=O | inactive |
| CC(COCCO)OCCO (stereo not given) | inactive |
| Nc1ccc(N=Nc2ccccc2)c(N)n1 | inactive |
| O=C(O)c1cc(-c2ccccc2)nc2ccccc12 | inactive |
| COCCOCCOCCOCCOC | inactive |

| Compound | Potency |
| --- | --- |
| O=C1CCN(c2ccccc2)N1 | inactive |
| Fc1ccccc1-c1ccccc1 | inactive |
| CC(C)c1ccc(S(=O)(=O)O)cc1 | inactive |
| C[N+](C)(CCOc1ccccc1)Cc1cccs1 | inactive |
| O=C(O)CCCCCC(=O)O | inactive |
| COc1cc(C)c(Cc2cnc(N)nc2N)cc1OC | inactive |
| CCCC(O)C(O)CO (stereo not given) | inactive |
| CC(C)(C)C(=O)OCOC(=O)C1N2C(=O)CC2S(=O)(=O)C1(C)C (stereo not given) | inactive |
| NC(=O)NS(=O)(=O)c1ccc(Cl)cc1 | inactive |
| CC1=CCC(=O)O1 | inactive |
| COC(=O)Cc1cccc2ccccc12 | inactive |
| [Cl][Nd]([Cl])[Cl] | inactive |
| CN(C)CCCNCCCN | inactive |
| C[N+](C)(C)CC(O)CCl (stereo not given) | inactive |
| Nc1c(S(=O)(=O)O)cc(Br)c2c1C(=O)c1ccccc1C2=O | inactive |
| CCCCCCCCSCCO | inactive |
| CC(C)(C)S | inactive |
| COc1cc(C=O)ccc1OC(=O)C(C)C | inactive |
| COC(=O)/C=C(/C)N | inactive |
| c1ccc2sc(SSN3CCOCC3)nc2c1 | inactive |
